Screening results deposited in PubChem by several laboratories.
MazF activator: MazEF (E. coli) toxin RNase activation; P0AE70; FAM/BHQ RNA-DNA oligo cleavage fluorescence, 5 h; activation, % at 20 µM; actives 0.32% (n = 350,000); AID 504720; in the data active = activation above about 50%
Anthrax LF prot: anthrax lethal factor protease inhibition; P15917; multiplex microsphere protease cleavage assay, LF; inhibition, % at 10 µM; actives 0.12% (n = 360,000); AID 588501; also: plate controls were buffer without enzyme for full effect and enzyme alone for no effect
Target sequence (P15917 whole entry, looked up): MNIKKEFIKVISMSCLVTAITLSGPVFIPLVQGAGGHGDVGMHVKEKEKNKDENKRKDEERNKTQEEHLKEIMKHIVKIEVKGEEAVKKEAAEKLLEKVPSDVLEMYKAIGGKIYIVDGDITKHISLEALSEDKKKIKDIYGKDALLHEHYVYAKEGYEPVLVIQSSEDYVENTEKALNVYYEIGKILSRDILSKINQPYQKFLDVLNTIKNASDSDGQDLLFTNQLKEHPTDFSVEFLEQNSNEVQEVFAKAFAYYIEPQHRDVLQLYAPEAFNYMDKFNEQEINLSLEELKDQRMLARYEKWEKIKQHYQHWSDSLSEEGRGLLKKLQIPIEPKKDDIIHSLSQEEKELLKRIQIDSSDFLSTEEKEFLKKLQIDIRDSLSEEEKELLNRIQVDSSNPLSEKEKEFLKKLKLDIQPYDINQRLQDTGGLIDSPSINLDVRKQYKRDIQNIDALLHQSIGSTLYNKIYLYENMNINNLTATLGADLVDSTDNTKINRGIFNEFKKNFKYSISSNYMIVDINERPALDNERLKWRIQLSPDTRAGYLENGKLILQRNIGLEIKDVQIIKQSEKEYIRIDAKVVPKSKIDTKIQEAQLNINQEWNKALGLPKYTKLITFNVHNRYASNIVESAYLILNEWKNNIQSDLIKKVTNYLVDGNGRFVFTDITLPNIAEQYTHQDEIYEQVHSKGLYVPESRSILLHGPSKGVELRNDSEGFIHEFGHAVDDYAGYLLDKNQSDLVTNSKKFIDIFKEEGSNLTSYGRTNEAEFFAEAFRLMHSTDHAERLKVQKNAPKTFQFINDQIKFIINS
Bead autofluor: flagged as autofluorescent in microsphere protease counterscreen | actives 3.1% (n = 360,000) | fluorescence intensity (no concentration beside the values) | compound autofluorescence counterscreen, microsphere flow cytometry; hits give high values | AID 624483; in the data active = fluorescence intensity above about 16000; inconclusive = no clear call, values can overlap the other calls
BoNT-A LC inh2: BoNT A light chain protease inhibition | multiplex microsphere protease substrate cleavage, flow cytometry | inhibition, % at 10 µM | actives 0.17% (n = 360,000); also: plate controls were buffer without enzyme for full effect and enzyme alone for no effect
BoNT-F LC inh: inhibitors of Botulinum neurotoxin F light chain protease; Multiplex microsphere protease cleavage assay, flow cytometry; inhibition, % at 10 µM; actives 0.22% (n = 360,000); AID 588497; in the data active = inhibition above about 35%, passing the limit was not always enough; inconclusive = no clear call, values can overlap the other calls; also: plate controls were buffer without enzyme for full effect and enzyme alone for no effect
The depositor's hits bear a star; ? = inconclusive. An excerpt weighted towards active compounds, which were near 3.6% of everything screened. Rule as the data show it, unless noted: active = inhibition above about 30%; inconclusive = no clear call, values can overlap the other calls; inactive = below that.

SMILES | MazF activator | Anthrax LF prot | Bead autofluor | BoNT-A LC inh2 | BoNT-F LC inh
O=C(OCc1ccccc1Cl)c1ccccc1C(=O)c1ccccc1 | -17 | -4 | 22408* | 1 | 0
CCOC(=O)c1[nH]nc(C(=O)c2ccc(Br)cc2)c1O | -4 | -6 | 18245* | 4 | 4
Cc1ccc(N=Cc2sc(O)c3ccccc23)c(C)c1 | 691* | -6 | 9519 | 1 | 13
CCOC(=O)Nc1ccc(S(=O)(=O)Nc2nc(C)cc(C)n2)cc1 | -8 | 0 | 24252* | -4 | -6
COc1ccc(C(=O)Nc2ccccc2C(=O)NCCCn2ccnc2)cc1 | -2 | -1 | 2182 | 0 | 0
COC(=O)CC/C(C)=N\Nc1ccc([N+](=O)[O-])cc1[N+](=O)[O-] | 1 | 0 | 21329* | -1 | 0
O=C(NC1CCCCC1)c1noc2c1CCCCC2 | -4 | 1 | 22953* | 2 | 1
CC(C)(C)c1nnc(NC(=O)C2CCN(c3ncccn3)CC2)s1 | -2 | 1 | 21096* | -3 | -3
Cc1cc(C(=O)NC(C)C2CCCO2)cs1 (stereo not given) | -1 | -1 | 16328* | ? | -3
COc1ccc(OCC(O)CNC(=O)c2ccc(Br)cc2)cc1 (stereo not given) | 5 | -6 | 21623* | 3 | 6
CC1=NN(C(=O)c2cccc(Cn3nc(C)c([N+](=O)[O-])c3C)c2)C(O)(C(F)(F)F)C1 (stereo not given) | 4 | 0 | 24994* | -4 | -7
Cc1nc(SCc2cccc(F)c2)[nH]c(=O)c1C#N | 1 | -3 | 22061* | ? | 4
COc1ccc2c(C)cc(SCC(=O)c3ccc4c(c3)OCO4)nc2c1 | -26 | -3 | 23435* | ? | 1
CC(C)c1ccc(NC2CCCN(C(=O)c3n[nH]c4c3CCC4)C2)cc1 (stereo not given) | 9 | -2 | 5171 | 1 | 6
CCCCC(CCc1ccccn1)C(=O)c1ccccc1 (stereo not given) | 11 | 13 | 4712 | -1 | -4
Cc1cccn2c(=O)c(C=O)c(N3CCCCC3)nc12 | -11 | 6 | 3627 | -1 | -2
CC(=O)N(Cc1ccccc1)C(CC(=O)NCc1ccccc1)C(=O)O (stereo not given) | 6 | 3 | 3805 | 0 | 3
O=C1NC(=O)c2cc3ccccc3cc21 | 8 | 1 | 5687 | 3 | 6
COc1ccc(C2=CN(Cc3ccccc3)CCC2=O)cc1 | -14 | -8 | 3809 | 0 | -2
Cc1cc2c(c(SCC(=O)N(C)c3ccccc3)n1)C(=O)OC2 | 3 | -2 | 4182 | 1 | 22
COc1ccc(S(=O)(=O)N(CC(=O)NCc2ccco2)c2ccccc2)cc1 | -1 | 1 | 19214* | ? | 2
CCN(CC)C(=O)CSc1nc(-c2cccs2)cc(-c2cccs2)c1C#N | -3 | 2 | 3793 | 13 | -4
CCOc1ccccc1C1C(C#N)=C(N)Oc2cc(C)n(Cc3ccccn3)c(=O)c21 (stereo not given) | 0 | ? | ? | ? | ?
CCN(CCCNC(=O)COc1cc(=O)n(CC)c2ccccc12)c1ccccc1 | 4 | -3 | 19587* | ? | -1
COc1ccc(-c2cc(C(F)(F)F)nc(SCC(=O)NCCCN3CCOCC3)n2)cc1 | 0 | 0 | 2018 | 0 | -2
SMILES | MazF activator | Anthrax LF prot | Bead autofluor | BoNT-A LC inh2 | BoNT-F LC inh
COc1ccc(Cc2nnc(SCC(=O)Nc3cc(Cl)ccc3C)[nH]c2=O)cc1 | -5 | ? | 4315 | 0 | 7
Cc1ccc2nc(CSc3nnc(-c4ccco4)n3-c3ccccc3)cc(=O)n2c1 | -14 | -1 | 22931* | 0 | 1
Cc1ccc(-c2csc(=S)n2CC(=O)OCC(=O)NCc2ccco2)cc1 | -4 | -1 | 9278 | 1 | 2
COCCN(C(=O)COC(=O)c1cc(C)n(-c2ccccc2)c1C)c1c(N)n(Cc2ccccc2)c(=O)[nH]c1=O | 1 | ? | 6533 | 60* | -9
O=Cc1ccc(-c2cccc(C(=O)O)c2)o1 | 7 | -6 | 4296 | 0 | 2
COc1ccc(C)cc1S(=O)(=O)N(C)CC(=O)N1CCC(C(N)=O)CC1 | 14 | 4 | 4376 | 0 | 2
COc1ccc(-n2ccnc(SCC(=O)NCc3ccc(C)cc3)c2=O)cc1Cl | -4 | 4 | 5849 | 0 | 5
